This assay addresses Polyunsaturated fatty acid lipoxygenase ALOX12 (Homo sapiens) (UniProt P18054). As to the kind of experiment: Inhibitors of 12-hLO (12-human lipoxygenase): Cuvette-Based Hit Assay for Validation of Followup Compounds. Conditions: purified 12-hLO, cuvette absorbance 234 nm. The procedure: The enzyme activity of 12-hLO was determined by a direct measurement of product formation by monitoring the absorbance at 234 nm in a 2 mL cuvette. IC50 values of inhibitors were obtained by measuring the enzymatic rate at a variety of concentrations (Carroll et al, Segraves et al). This assay was used to validate actives or inconclusive putative inhibitors identified in the primary screen (see related BioAssay AIDs). Assay Provider: Holman, T.R., University of California, Santa Cruz Screening Center PI: Austin, Christopher P. Screening Center: NIH Chemical Genomics Center
For control experiments, 2 mL of substrate buffer (10 uM arachidonic acid / 25 mM HEPES / 0.01% (v/v) Triton X-100, pH 8.0) was aliquoted in a cuvette with a magnetic stir bar. After equilibrium was ensured, an aliquot of inhibitor solvent was added (DMSO), and equilibrium was once again assured. The reaction was started by adding enzyme to the cuvette and the reaction was followed until completed. The inhibition experiments were performed as above, except the actual inhibitory compound was added instead of vehicle. To achieve an IC50, typically 5 concentrations of the inhibitor were studied. If the inhibitor concentration was constant, then five different reaction volumes were used. […] 3; No change in absorbance ensured. […] 5; No change in absorbance ensured. […]

Activity calls are given as the source filed them. The call rests on the fitted dose curve.

Sequence of Polyunsaturated fatty acid lipoxygenase ALOX12 (Homo sapiens) (P18054 whole entry, looked up): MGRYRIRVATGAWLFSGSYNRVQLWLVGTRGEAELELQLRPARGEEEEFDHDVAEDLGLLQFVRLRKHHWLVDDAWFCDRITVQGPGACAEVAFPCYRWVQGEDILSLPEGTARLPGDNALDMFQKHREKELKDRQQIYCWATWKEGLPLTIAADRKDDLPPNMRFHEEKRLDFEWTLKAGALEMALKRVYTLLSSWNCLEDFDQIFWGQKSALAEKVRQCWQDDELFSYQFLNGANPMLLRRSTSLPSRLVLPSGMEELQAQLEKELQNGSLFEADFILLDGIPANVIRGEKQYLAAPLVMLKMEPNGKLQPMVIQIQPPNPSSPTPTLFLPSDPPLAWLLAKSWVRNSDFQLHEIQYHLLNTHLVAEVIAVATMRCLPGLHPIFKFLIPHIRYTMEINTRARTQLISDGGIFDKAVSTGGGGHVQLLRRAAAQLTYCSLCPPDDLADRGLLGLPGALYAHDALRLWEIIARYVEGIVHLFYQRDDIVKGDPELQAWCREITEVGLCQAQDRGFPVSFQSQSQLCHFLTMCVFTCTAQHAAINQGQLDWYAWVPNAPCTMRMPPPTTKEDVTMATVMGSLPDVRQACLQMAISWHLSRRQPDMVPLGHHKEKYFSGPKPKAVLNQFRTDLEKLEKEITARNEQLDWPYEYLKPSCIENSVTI

On to `CC(Oc1ccc(Cl)cc1Cl)C(=O)Nc1ccc(S(=O)(=O)Nc2cnc3ccccc3n2)cc1` (stereo unspecified), for which the Potency is 22.6 µM (active).

The record behind these values is PubChem BioAssay AID493216 (National Center for Advancing Translational Sciences (NCATS), 2011).
